The values that follow come from the supplement of paper PMC3414501.

For experiment [1], the system named is S. cerevisiae SK1 pCDA2-eGFP (USY613), sporulating. As to the kind of experiment: CDA2-GFP sporulation assay sensitivity score (z-score vs DMSO controls); higher = stronger inhibition of sporulation, active = hit call of the paper.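 Note: active if sensitivity score above 5.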
The subject of experiment [2] is S. cerevisiae NKY1551 his4x/his4B, sporulating. In words: HIS4 meiotic recombination assay sensitivity score (z-score vs DMSO controls); higher = stronger inhibition of sporulation/recombination, active = hit call of the paper.
Experiment [3] relates to S. cerevisiae AD1-9 (efflux-pump deficient), vegetative growth in YPD. In words: growth sensitivity score (doubling time z-score vs DMSO controls); higher = slower growth, strongly negative scores also mark growth inhibition (complete suppression), active = hit call of the paper. The method in brief:
(§1)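 Rich medium in microtiter plates was seeded with Saccharomyces cerevisiae strains BY4741 and AD1-9 at an OD600 of 0.065, and compounds were added as a 1:100 dilution of DMSO stock. A Tecan GENios reader recorded optical density every 15 min for 24 hours, with eight solvent-only wells in each experiment. Average doubling time was the time to reach a set generation point divided by generation number. The growth sensitivity score was the compound mean minus the solvent-only mean, divided by the solvent-only standard deviation.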

Experiment [4] relates to S. cerevisiae BY4741 (wild-type), vegetative growth in YPD. The description is as above. In a few lines:
as §1

Each structure is given as a SMILES string. Where a name gives a salt, the structure may show the parent alone.
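Throughout, for HIS4 meiotic recombination assay sensitivity score (z-score vs DMSO controls): active if sensitivity score above 5.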

For the molecule `CCCN[C@H]1CCc2nc(N)sc2C1` [Pramipexole] (stock concentration (mM, diluted 1:100): 10), the “CDA2-GFP sporulation assay sensitivity score” value in experiment [1] was -1.03 (inactive). Moreover, in experiment [2], the “HIS4 meiotic recombination assay sensitivity score” value is -2.92 (inactive). Further, the growth sensitivity score in experiment [3] is 51 (active); in experiment [4] it was -0.06 (inactive).
Regarding `Cc1[nH]c(=O)c(C#N)cc1-c1ccncc1` [Milrinone] (stock concentration (mM, diluted 1:100): 10.1), the “CDA2-GFP sporulation assay sensitivity score” value in experiment [1] was -1.34 (inactive). Further, the “HIS4 meiotic recombination assay sensitivity score” value in experiment [2] was -0.23 (inactive). Moreover, the results for the growth sensitivity score in experiment [3] and in experiment [4] were -2.83 and -0.97 (inactive), respectively.
As to `COc1cc2c(cc1OC)C(=O)C(CC1CCN(Cc3ccccc3)CC1)C2` (stereo unspecified) [Donepezil] (stock concentration (mM, diluted 1:100): 9.1), the “CDA2-GFP sporulation assay sensitivity score” value in experiment [1] was 4.44 (inactive). In experiment [2], the “HIS4 meiotic recombination assay sensitivity score” value was 0.42 (inactive). The figures for the growth sensitivity score in experiment [3] and in experiment [4] were 3.1 (active) and 2.75 (active), respectively.
The corresponding values for `Nc1c2c(nc3c1CCC3)CCCC2` [Amiridine] (stock concentration (mM, diluted 1:100): 10) are 2.39 (inactive), 1.51 (inactive), 4.09 (active) and 4.93 (active).
The corresponding values for `CNCC[C@H](Oc1cccc2ccccc12)c1cccs1` [Duloxetine] (stock concentration (mM, diluted 1:100): 10) are 1.64 (inactive), -1.33 (inactive), 99.6 (active) and 11 (active).
The corresponding values for `CC(C(=O)O)c1ccc(-c2ccccc2)c(F)c1` (stereo unspecified) [Flurbiprofen] (stock concentration (mM, diluted 1:100): 11.4) are -0.22 (inactive), -0.16 (inactive), 0.77 (inactive) and 0.01 (inactive).
As to `COc1cc(C)nc(-n2nc(C)cc2OC)n1` [Mepirizole] (stock concentration (mM, diluted 1:100): 10), the “CDA2-GFP sporulation assay sensitivity score” value in experiment [1] is -1.87 (inactive). The “HIS4 meiotic recombination assay sensitivity score” value in experiment [2] is -1.87 (inactive). The growth sensitivity score in experiment [3] was -0.94 (inactive); in experiment [4] it was -1.02 (inactive).
Consider `O=c1n(CCCN2CCN(c3cccc(Cl)c3)CC2)nc2ccccn12` [Trazodone hydrochloride] (stock concentration (mM, diluted 1:100): 10), for which, in experiment [1], the “CDA2-GFP sporulation assay sensitivity score” value is 5.45 (inactive). The “HIS4 meiotic recombination assay sensitivity score” value in experiment [2] is -0.45 (inactive). Besides, the results for the growth sensitivity score in experiment [3] and in experiment [4] were -3.23 and 0.24 (inactive), respectively.
For `C[C@H]1C[C@H]2[C@@H]3CCC4=CC(=O)C=C[C@]4(C)[C@@]3(Cl)[C@@H](O)C[C@]2(C)[C@@]1(O)C(=O)CO` [Beclomethasone] (stock concentration (mM, diluted 1:100): 10), in that order: 1.56 (inactive), -3.46 (inactive), 2.68 (active) and 0.52 (inactive).
The corresponding values for `CCN(CC)C(=O)C1(c2ccccc2)CC1CN` (stereo unspecified) [Milnacipran] (stock concentration (mM, diluted 1:100): 10) are 2.47 (inactive), -0.19 (inactive), -0.1 (inactive) and -0.02 (inactive).
On to `O=c1c(-c2ccccc2)c1-c1ccccc1` [Diphenylcyclopropenone] (stock concentration (mM, diluted 1:100): 10), for which the “CDA2-GFP sporulation assay sensitivity score” value in experiment [1] was 0.85 (inactive). Moreover, in experiment [2], the “HIS4 meiotic recombination assay sensitivity score” value was -0.87 (inactive). Further, the figures for the growth sensitivity score in experiment [3] and in experiment [4] were 110 (active) and 39.9 (active), respectively.
For `CS(=O)(=O)c1ccc(C2=C(c3ccccc3)C(=O)OC2)cc1` [Rofecoxib] (stock concentration (mM, diluted 1:100): 10), in that order: 0.79 (inactive), -1.67 (inactive), -0.37 (inactive) and 0.04 (inactive).
For `C[N+]1(C)CCC(OC(=O)C(O)(c2ccccc2)C2CCCC2)C1` (stereo unspecified) [Glycopyrrolate] (stock concentration (mM, diluted 1:100): 10), in that order: 1.55 (inactive), -0.65 (inactive), -0.14 (inactive) and -0.04 (inactive).
As for `OCc1cccnc1` [3-Pyridinemethanol] (stock concentration (mM, diluted 1:100): 10), the “CDA2-GFP sporulation assay sensitivity score” value in experiment [1] is 2.69 (inactive). Also, the “HIS4 meiotic recombination assay sensitivity score” value in experiment [2] is 0.73 (inactive). Besides, the values for the growth sensitivity score in experiment [3] and in experiment [4] were 0.78 (inactive) and -1.12 (inactive), respectively.
For `COc1cc(OC)c(C(=O)CCCN2CCCC2)c(OC)c1` [Buflomedil hydrochloride] (stock concentration (mM, diluted 1:100): 8.9), in that order: -0.24 (inactive), -1.08 (inactive), 0.38 (inactive) and 2.01 (active).
As for `CCC(C)(C)N=C(NC#N)Nc1cccnc1` [Tocris-1355] (stock concentration (mM, diluted 1:100): 9.9), the “CDA2-GFP sporulation assay sensitivity score” value in experiment [1] was 3.65 (inactive). Further, the “HIS4 meiotic recombination assay sensitivity score” value in experiment [2] is -1.39 (inactive). For the same molecule, the growth sensitivity score in experiment [3] is -1.02 (inactive); in experiment [4] it was 0.46 (inactive).
For `CCN(CC)CC1CCCCN1CC(=O)N1c2ccccc2C(=O)Nc2cccnc21` (stereo unspecified) [Otenzepad] (stock concentration (mM, diluted 1:100): 10), in that order: 0.65 (inactive), -0.63 (inactive), -1.89 (inactive) and -2.57.
Turning to `N[C@@H]1CONC1=O` [D-Cycloserine] (stock concentration (mM, diluted 1:100): 10), the “CDA2-GFP sporulation assay sensitivity score” value in experiment [1] was 0.63 (inactive). Also, the “HIS4 meiotic recombination assay sensitivity score” value in experiment [2] is -5.18 (inactive). Besides, the growth sensitivity score in experiment [3] is 1.38 (inactive); in experiment [4] it was 1.58 (inactive).
For `CCCCC[C@H](O)/C=C/[C@H]1[C@H](O)CC(=O)[C@@H]1CCCCCCC(=O)O` [Prostaglandin E1] (stock concentration (mM, diluted 1:100): 10), in that order: 6.45 (inactive), 1.5 (inactive), 0.11 (inactive) and -0.67 (inactive).
The corresponding values for `O=c1[nH]cnc2c1ncn2[C@H]1CC[C@@H](CO)O1` [Didanosine] (stock concentration (mM, diluted 1:100): 10.1) are -0.63 (inactive), 0.35 (inactive), -1.72 (inactive) and -1.9 (inactive).
For `CN(Cc1cnc2nc(N)nc(N)c2n1)c1ccc(C(=O)N[C@@H](CCC(=O)O)C(=O)O)cc1` [Methotrexate] (stock concentration (mM, diluted 1:100): 14.6), in that order: -2.22 (inactive), 0.19 (inactive), -2.15 and -0.16 (inactive).
`O=C(O)C[C@H](O)C[C@H](O)/C=C/c1c(C2CC2)nc2ccccc2c1-c1ccc(F)cc1` [Livalo] (stock concentration (mM, diluted 1:100): 5): the “CDA2-GFP sporulation assay sensitivity score” value in experiment [1] was 0.3 (inactive). The “HIS4 meiotic recombination assay sensitivity score” value in experiment [2] is -3.02 (inactive). The growth sensitivity score in experiment [3] was 32.2 (active); in experiment [4], 15.7 (active).
The corresponding values for `CC(=O)NCCCCCCNC(C)=O` [Hexamethylene bisacetamide] (stock concentration (mM, diluted 1:100): 10) are 0.71 (inactive), -0.63 (inactive), 1.99 (inactive) and 1.69 (inactive).
The corresponding values for `O=C(O)Cc1ccccc1Nc1c(Cl)cccc1Cl` [Diclofenac] (stock concentration (mM, diluted 1:100): 10) are 0.82 (inactive), 0.28 (inactive), 4.97 (active) and 1.48 (inactive).
The corresponding values for `C#C[C@]1(O)CC[C@H]2[C@@H]3CCc4cc(O)ccc4[C@H]3CC[C@@]21C` [Ethynylestradiol] (stock concentration (mM, diluted 1:100): 10) are 6.44 (inactive), -1.32 (inactive), 229 (active) and 2.85 (active).
Regarding `Cc1c(OCC(F)(F)F)ccnc1C[S+]([O-])c1nc2ccccc2[nH]1` (stereo unspecified) [Lansoprazole] (stock concentration (mM, diluted 1:100): 10.1), the “CDA2-GFP sporulation assay sensitivity score” value in experiment [1] is 14.2 (inactive). Further, the “HIS4 meiotic recombination assay sensitivity score” value in experiment [2] was 1.42 (inactive). In addition, the growth sensitivity score in experiment [3] was 2.67 (active); in experiment [4] it was 1.37 (inactive).
The corresponding values for `CC(=O)[C@H]1CC[C@H]2[C@@H]3CCC4=CC(=O)CC[C@]4(C)[C@H]3CC[C@]12C` [Progesterone] (stock concentration (mM, diluted 1:100): 10) are 16.2 (active), 6.09 (active), 112 (active) and 4.04 (active).
The corresponding values for `Clc1ccc(CO/N=C(\Cn2ccnc2)c2ccc(Cl)cc2Cl)c(Cl)c1` [Oxiconazole nitrate] (stock concentration (mM, diluted 1:100): 10) are 0.87 (inactive), -3.02 (inactive), 47.9 (active) and 66.3 (active).
For `COCCCOc1ccnc(C[S+]([O-])c2nc3ccccc3[nH]2)c1C` (stereo unspecified) [Rabeprazole] (stock concentration (mM, diluted 1:100): 10.6), in that order: 11.4 (active), 3.07 (inactive), 31.5 (active) and 12.2 (active).
`CC(=O)OCC(CCn1cnc2cnc(N)nc21)COC(C)=O` [Famciclovir] (stock concentration (mM, diluted 1:100): 10): the “CDA2-GFP sporulation assay sensitivity score” value in experiment [1] is 0.31 (inactive). Besides, the “HIS4 meiotic recombination assay sensitivity score” value in experiment [2] was -0.43 (inactive). Moreover, the results for the growth sensitivity score in experiment [3] and in experiment [4] were -0.2 (inactive) and -1.36 (inactive), respectively.
The corresponding values for `CC1(C)O[C@@H]2[C@@H](CO[C@@]3(COS(N)(=O)=O)OC(C)(C)O[C@@H]23)O1` [Topiramate] (stock concentration (mM, diluted 1:100): 10) are -1.32 (inactive), 0.22 (inactive), -0.81 (inactive) and -1.18 (inactive).
The corresponding values for `Cc1[nH]cnc1CN1CCc2c(c3ccccc3n2C)C1=O` [Alosetron hydrochloride] (stock concentration (mM, diluted 1:100): 8.9) are -0.89 (inactive), -3.51 (inactive), -0.69 (inactive) and 3.01 (active).
The corresponding values for `NC[C@H]1CC[C@H](C(=O)Oc2ccc(CCC(=O)O)cc2)CC1` [Cetraxate hydrochloride] (stock concentration (mM, diluted 1:100): 9) are -0.06 (inactive), -0.39 (inactive), -0.24 (inactive) and 1.25 (inactive).
Take `Cc1c(O)cccc1C(=O)N[C@@H](CSc1ccccc1)[C@H](O)CN1C[C@H]2CCCC[C@H]2C[C@H]1C(=O)NC(C)(C)C` [Nelfinavir mesylate] (stock concentration (mM, diluted 1:100): 8.6): the “CDA2-GFP sporulation assay sensitivity score” value in experiment [1] was 4.48 (inactive). Further, the “HIS4 meiotic recombination assay sensitivity score” value in experiment [2] is 0.21 (inactive). The growth sensitivity score in experiment [3] was 16.2 (active); in experiment [4], 0.56 (inactive).
